The text below walks through data of the antibiotic and cytotoxicity screens of Wong et al. (2023).

The campaign covered roughly 39,000 compounds. About 500 (1.3%) were called active. The sample as a whole holds a higher share of actives than the screen did.

The test system of the assay is S. aureus RN4220. The experiment in a line: growth inhibition call (relative growth <= 0.2). Conditions: 50 µM.
For the compound `Clc1ccc(C(c2ccc(Cl)cc2)[n+]2ccn(C[C@@H](OCc3ccc(Cl)cc3Cl)c3ccc(Cl)cc3Cl)c2)cc1`, the growth inhibition call was “inactive”.

`O=C(C[C@@H]1CC[C@H]2[C@@H](COC[C@@H](O)CN2S(=O)(=O)c2ccc(Cl)cc2)O1)N1CCc2ccccc2C1`: the growth inhibition call was “inactive”.

In the case of `C[C@H](CO)N1C[C@H](C)[C@@H](CN(C)C(=O)C2CCCCC2)OCCCC[C@H](C)Oc2ccc(NC(=O)Nc3ccc(C(F)(F)F)cc3)cc2C1=O`, the growth inhibition call is “inactive”.

Take `COc1ccc2c3c([nH]c2c1)[C@H](CO)N(C[C@]13CN(Cc2cc(on2)-c2ccccc2)C1)C(=O)Nc1ccc(cc1)F`: the growth inhibition call is “inactive”.

`C[C@@H]1CN([C@H](C)CO)C(=O)c2cc(NC(=O)Nc3cccc4ccccc34)ccc2O[C@H]1CN(C)S(=O)(=O)c1cccs1`: the growth inhibition call was “inactive”.

On to `NNC(=O)c1cc(=S)nc[nH]1`, for which the growth inhibition call was “inactive”.

`CC1=C(C(=O)O)N2C(=O)[C@@H](NC(=O)[C@@H](N)c3ccccc3)[C@H]2SC1`: the growth inhibition call is “inactive”.

Regarding `C[C@@H]1CN([C@H](C)CO)C(=O)Cc2cc(NS(C)(=O)=O)ccc2O[C@H]1CN(C)S(=O)(=O)c1cn(C)cn1`, the growth inhibition call was “inactive”.

Take `CCCCc1oc2ccc(NS(C)(=O)=O)cc2c1C(=O)c1ccc(OCCCN(CCCC)CCCC)cc1`: the growth inhibition call is “active”.

As to `CC(C)(C)[S@@+]([O-])N1Cc2cc(C(=O)NCc3ccc4c(c3)OCO4)nc(-c3ccc(-c4ccc(C#N)cc4)cc3)c2[C@H]1CCO`, the growth inhibition call is “inactive”.

As for `O=C(C[C@H]1CC[C@@H]2[C@H](COC[C@H](O)CN2C(=O)Nc2ccc(Cl)c(Cl)c2)O1)NCc1ccncc1`, the growth inhibition call was “inactive”.

On to `Cc1cc(C(C)(C)C)c(O)c(C(C)(C)C)c1`, for which the growth inhibition call was “inactive”.

In the case of `COc1ccc(NC(=O)Nc2cccc3c2O[C@H](CN(C)C(=O)Nc2ccc(C(F)(F)F)cc2)[C@@H](C)CN([C@@H](C)CO)C3=O)cc1`, the growth inhibition call was “inactive”.

On to `COc1ccc(S(=O)(=O)N(C)C[C@@H]2Oc3ccc(NC(=O)Cc4ccccc4)cc3CC(=O)N([C@@H](C)CO)C[C@@H]2C)cc1`, for which the growth inhibition call was “inactive”.

With `Cc1ccc(Cl)c(Nc2ccccc2C(=O)[O-])c1Cl.[Na+]`, the growth inhibition call was “inactive”.

Turning to `COc1ccc(NC(=O)Nc2ccc3c(c2)C(=O)N([C@@H](C)CO)C[C@@H](C)[C@@H](CN(C)Cc2ccc(Oc4ccccc4)cc2)O3)cc1`, the growth inhibition call is “inactive”.

On to `O=S(=O)(O)c1cc(O)ccc1O`, for which the growth inhibition call is “inactive”.

Take `C[C@H](CO)N1C[C@H](C)[C@@H](CN(C)Cc2ccccc2)Oc2ccc(NC(=O)Nc3ccc(C(F)(F)F)cc3)cc2C1=O`: the growth inhibition call is “inactive”.

Take `C[C@H]1CN([C@@H](C)CO)C(=O)Cc2cc(NS(=O)(=O)c3cn(C)cn3)ccc2O[C@H]1CN(C)S(=O)(=O)c1cn(C)cn1`: the growth inhibition call was “inactive”.

Take `C[C@@H]1CN([C@@H](C)CO)C(=O)c2cccc(NC(=O)CCCCCC(=O)Nc3ccccc3N)c2O[C@@H]1CN(C)C(=O)Nc1ccc(F)cc1`: the growth inhibition call is “inactive”.

On to `N[C@@H](C(=O)N[C@@H]1C(=O)N2C(C(=O)O)=C(Cl)CS[C@H]12)c1ccccc1`, for which the growth inhibition call is “active”.

Take `CC(C)NC(=O)N(C)C[C@@H]1OCCCC[C@@H](C)Oc2ccc(NS(C)(=O)=O)cc2C(=O)N([C@@H](C)CO)C[C@H]1C`: the growth inhibition call is “inactive”.

Take `CN1C(=O)c2cc(NC(=O)Nc3ccccc3F)ccc2OC[C@@H]2O[C@@H](CC(=O)NCc3ccc(-c4ccccc4)cc3)CC[C@H]21`: the growth inhibition call is “inactive”.

Take `COC(=O)c1c(C)cc(OC(=O)c2c(C)cc(O)c(C=O)c2O)c(C)c1O`: the growth inhibition call was “inactive”.

With `CON=C(C(=O)N[C@@H]1C(=O)N2C(C(=O)OCOC(=O)C(C)(C)C)=C(C=Cc3scnc3C)CS[C@H]12)c1csc(N)n1`, the growth inhibition call was “active”.

On to `C=C1C[C@]23CC[C@@H]4[C@@](C)(CCC[C@@]4(C)C(=O)O)[C@H]2CC[C@H]1C3`, for which the growth inhibition call is “active”.

In the case of `C[C@H]1CN([C@@H](C)CO)C(=O)c2cc(NC(=O)NC3CCCCC3)ccc2O[C@H]1CN(C)C(=O)Nc1cccc2ccccc12`, the growth inhibition call is “inactive”.

As to `CCN1CCN(C(=O)NC(C(=O)NC2C(=O)N3C2SC(C)(C)C3C(=O)[O-])c2ccccc2)C(=O)C1=O.[Na+]` (stereo not given), the growth inhibition call is “active”.

As to `OC[C@H]1O[C@H]2O[C@@H]3[C@@H](O)[C@H](O)[C@H](O[C@@H]4[C@@H](O)[C@H](O)[C@H](O[C@@H]5[C@@H](O)[C@H](O)[C@H](O[C@@H]6[C@@H](O)[C@H](O)[C@H](O[C@@H]7[C@@H](O)[C@H](O)[C@H](O[C@@H]8[C@@H](O)[C@H](O)[C@H](O[C@@H]1[C@@H](O)[C@@H]2O)O[C@@H]8CO)O[C@@H]7CO)O[C@@H]6CO)O[C@@H]5CO)O[C@@H]4CO)O[C@@H]3CO`, the growth inhibition call was “inactive”.

As for `COc1ccc2c(c(Br)c(C(=O)O)n2CCCOc2cccc3ccccc23)c1-c1ccccc1C`, the growth inhibition call is “active”.

As to `CNC[C@@H]1Oc2cc(C#CCN(C)C)ccc2S(=O)(=O)N([C@@H](C)CO)C[C@@H]1C`, the growth inhibition call was “inactive”.

Turning to `C[C@@H]1CN([C@H](C)CO)C(=O)c2cc(NS(=O)(=O)c3ccccc3)ccc2O[C@@H](C)CCCCO[C@@H]1CN(C)C(=O)c1ccccc1`, the growth inhibition call is “inactive”.

As for `CC1CC2C(C(O)CC3(C)C2CCC3(O)C(=O)COC(=O)CCC(=O)[O-])C2(C)C=CC(=O)C=C12.[Na+]` (stereo not given), the growth inhibition call is “inactive”.

As to `CCn1cc(C(=O)O)c(=O)c2cc(F)c(N3CCNCC3)nc21`, the growth inhibition call is “inactive”.

As to `CCCCCOc1ccc([C@H]2C(C(=O)c3ccc4c(c3)OCCO4)=C(O)C(=O)N2Cc2ccco2)cc1`, the growth inhibition call is “inactive”.

With `CN(C)c1ccc(O)c2c1C[C@H]1C[C@H]3[C@H](N(C)C)C(=O)C(C(N)=O)=C(O)[C@@]3(O)C(=O)[C@H]1C2=O`, the growth inhibition call is “inactive”.

Regarding `C[C@@H]1CN([C@@H](C)CO)C(=O)c2cccc(NC(=O)Nc3ccc(C(F)(F)F)cc3)c2O[C@H]1CN(C)C(=O)Nc1ccc(F)cc1`, the growth inhibition call is “active”.

`Cc1ccc(S[C@]2(C(=O)NC3CC3)CC(=O)N(Cc3ccccc3C(F)(F)F)[C@@H]2c2ccc(CO)cc2I)cc1`: the growth inhibition call is “inactive”.

Turning to `Cn1sc(=O)n(Cc2ccccc2)c1=O`, the growth inhibition call is “active”.

`C[C@H](CO)N1C[C@H](C)[C@H](CN(C)Cc2ccc3c(c2)OCO3)OCCCC[C@H](C)Oc2ccc(NC(=O)CCC(F)(F)F)cc2C1=O`: the growth inhibition call was “inactive”.
